The subject of assay [1] is Hepatitis C virus NS3 helicase. Description: HCV NS3 helicase inhibitors, primary screen, biochemical, fluorescence polarization, LOPAC1280 library (AID 687035; in the data active = inhibition above about 37%). The conditions noted are these: Purified HCV NS3 helicase, Cy5-dT15 ssDNA binding fluorescence polarization; stronger effect = higher value; concentration not given here. (In general: Polarisation of emitted light reports the rotation of a fluorescent probe.)

The nature of assay [2]: Cy5 fluorescence quenching or enhancement artefacts, artefact control for HCV NS3 helicase inhibitor project, biochemical, LOPAC1280 (AID 687037). The conditions noted are these: Cy5-DNA-NS3h complex fluorescence interference counterscreen. A general note: A counterscreen serves to expose hits that act by an unwanted route or on another target.
The nature of assay [3]: sensitizers of A549 cells to miR-34 induction, primary screen, imaging, A549 dox-inducible miR-34, nuclei and caspase counts (AID 1347080;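 active = compounds whose cell count with miR-34 switched on is under 0.7 times the count with it off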). The conditions noted are these: A549 miR-34 inducible, Hoechst nuclei count, 48 h.
Assay [4] can be described thus: modifiers of HSF1 nuclear foci, imaging, Selleck Cancer Library (AID 1347162; in the data active = plate-normalised HSF1 focus index below about 0.46). The conditions noted are these: human cells, at 10 µM; SSMD: measured here: HSF1 foci SSMD mean; cell count: measured here: cell number; plate-normalised HSF1 focus index: stronger effect = lower value.
A short description of assay [5]: phospholipid biosynthesis inhibitors in animal cells, primary screen, cell-based, LOPAC library, screen 4 (AID 1347384). The conditions noted are these: phospholipid biosynthesis inhibition screen, at 10 µM.
Assay [6] is described as follows: viability rescue of complex I mutant cybrids, primary screen, cell-based, galactose medium, ATP luminescence (AID 1645843;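 active = z-score of at least 1.8 in each of two replicates, scored against plate mean and spread of sample wells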;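 also: positive z means more ATP and so rescue of galactose-driven cybrid death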). The conditions noted are these: complex I mutant cybrid cells, 72 h, stronger effect = higher value.
Assay [7] concerns the target NAD(+) hydrolase SARM1 (Homo sapiens) (UniProt Q6SZW1). Description: SARM1 TIR NADase inhibitors, cell lysate, NAD-Glo luminescence (AID 1508614;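 active = compound whose remaining NAD level is above about 45 nM, limit read from the data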;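 also: higher remaining NAD means stronger inhibition of SARM1 NADase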). The conditions noted are these: SAM-TIR HEK293T lysate NADase, at 1 µM, stronger effect = higher value.
The nature of assay [8]: hESC survival regulators, cell-based (AID 493140).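 Also: cells exposed to compounds for four days before counting.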 The conditions noted are these: human embryonic stem cell survival screen; stronger effect = higher value.
Assay [9] can be described thus: inhibitors of Cryptococcus chitosan production, flow cytometry, Cibacron Brilliant Red staining (AID 1347148).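 Also: compound exposure lasted three days at 37 degrees C.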 The conditions noted are these: Cryptococcus neoformans chitosan, stronger effect = lower value; at 10 µM unless noted.
Where [10] appears, read: stronger effect = lower value, cell number ratio, induced over uninduced.
[11] abbreviates: measured here: relative caspase fold change +Dox/-Dox.
Where [12] appears, read: measured here: total cells with miR-34 induction, stronger effect = lower value.
Where [13] appears, read: measured here: total cells without miR-34 induction.

Active and inactive are the calls of the source. Unless noted, no rule for the calls is given here.

Sequence of NAD(+) hydrolase SARM1 (Homo sapiens) (Q6SZW1 whole entry, looked up): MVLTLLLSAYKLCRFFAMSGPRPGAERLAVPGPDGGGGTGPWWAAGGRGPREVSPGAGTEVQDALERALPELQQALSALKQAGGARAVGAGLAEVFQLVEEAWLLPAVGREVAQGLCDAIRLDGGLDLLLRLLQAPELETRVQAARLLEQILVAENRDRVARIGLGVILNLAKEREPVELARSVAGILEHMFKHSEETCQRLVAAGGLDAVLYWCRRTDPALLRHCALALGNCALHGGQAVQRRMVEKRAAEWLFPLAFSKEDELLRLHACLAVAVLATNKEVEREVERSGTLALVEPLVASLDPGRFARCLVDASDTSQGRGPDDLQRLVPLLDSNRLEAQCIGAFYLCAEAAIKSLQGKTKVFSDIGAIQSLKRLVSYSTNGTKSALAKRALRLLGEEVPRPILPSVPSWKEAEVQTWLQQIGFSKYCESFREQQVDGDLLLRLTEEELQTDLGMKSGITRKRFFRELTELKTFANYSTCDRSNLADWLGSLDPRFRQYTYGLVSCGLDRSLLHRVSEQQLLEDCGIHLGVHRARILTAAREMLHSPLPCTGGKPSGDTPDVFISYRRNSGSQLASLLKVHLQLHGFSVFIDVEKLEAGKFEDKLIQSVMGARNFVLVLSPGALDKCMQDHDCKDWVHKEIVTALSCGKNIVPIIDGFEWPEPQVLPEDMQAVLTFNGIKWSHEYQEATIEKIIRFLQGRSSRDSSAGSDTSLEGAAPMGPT

For the compound `O=C1c2ccccc2C(=O)c2c(NCCc3ccc(O)cc3)ccc(NCCc3ccc(O)cc3)c21`, in assay [1], the inhibition was 13% (inactive). Besides, the fluorescence ratio (interference) in assay [2] is 1.1 (inactive). The results for the fold change in [3] (setting [10]) and in [3] (setting [11]) were 1.15 (inactive) and 1.12, respectively. Besides, the cell count in assay [3] (setting [12]) is 4510; in assay [3] (setting [13]) it was 3920; in [4], 6780. The compound also returned an SSMD in assay [4] of 0.452. In assay [4], the plate-normalised HSF1 focus index is 1.04 (inactive). In addition, in assay [5], the outcome was active. Besides, the z-score in [6] was -0.96 (inactive).

With `CCCCN(CC)c1nc(C)nc2c1c(C)cn2-c1c(C)cc(C)cc1C`, the figures for the fold change in [3] (setting [10]) and in assay [3] (setting [11]) were 1.08 (inactive) and 0.964, respectively. Besides, the cell count in [3] (setting [12]) is 6200; in [3] (setting [13]) it was 5770. Moreover, the call in [5] was inactive. In assay [6], the z-score is -1.29 (inactive).

As to `Cc1nc2n(c(=O)c1CCN1CCC(c3noc4cc(F)ccc34)CC1)CCCC2O` (centres undefined), the inhibition in assay [1] was -4% (inactive). Also, the fluorescence ratio (interference) in assay [2] was 1 (inactive). Moreover, the values for the fold change in [3] (setting [10]) and in assay [3] (setting [11]) were 1.04 (inactive) and 0.907, respectively. Further, the cell count stood at 9980 in [3] (setting [12]) and 9570 in [3] (setting [13]). Moreover, the compound was classed as inactive in [5]. Also, in assay [7], the remaining NAD is 10 nM (inactive). For the same compound, in assay [6], the z-score was -0.155 (inactive).

Consider `CCCCC/C=C\C\C=C/C=C/C=C/[C@@H](SCC(NC(C)=O)C(=O)O)[C@@H](O)CCCC(=O)O` (some centres undefined), for which the survival in assay [8] is 136 (inactive). In addition, the fold change in assay [3] (setting [10]) was 0.952 (inactive); in [3] (setting [11]) it was 1.06. In addition, the cell count in assay [3] (setting [12]) was 5780; in assay [3] (setting [13]), 6080. In addition, in assay [9], the fold fluorescence was 4.05 [at 1 µM] (inactive).

Regarding `COC(=O)C1=C(C)NC(C)=C(C(=O)OC)C1c1cccc(NC(=O)NCCCN2CCC(c3cccc(OC)c3)CC2)c1`, the results for the fold change in [3] (setting [10]) and in assay [3] (setting [11]) were 1.58 (inactive) and 0.349, respectively. The cell count was 2200 in assay [3] (setting [12]) and 1390 in [3] (setting [13]). Further, the result in assay [5] was inactive. Moreover, the z-score in assay [6] is -1.35 (inactive).

Regarding `COCCOc1cc2nc[nH]c(=O)c2cc1OCCOC`, the results for the fold change in assay [3] (setting [10]) and in assay [3] (setting [11]) were 1.02 (inactive) and 1.39, respectively. Further, the cell count in assay [3] (setting [12]) was 10200; in assay [3] (setting [13]) it was 10100. In addition, the result in assay [5] was inactive. The z-score in [6] is 1.01 (inactive).

As to `Nc1ccn(C2O[C@H](CO)[C@@H](O)C2(F)F)c(=O)n1` (some centres undefined), the fold change was 1.18 (inactive) in [3] (setting [10]) and 1.01 in assay [3] (setting [11]). Moreover, the cell count in [3] (setting [12]) was 1960; in assay [3] (setting [13]), 1660. In addition, the compound was classed as inactive in assay [5]. Also, in [6], the z-score was -1.32 (inactive).

Turning to `Cc1oc(S(=O)(=O)N2CCCCC2)cc1NC(=O)Nc1ccccc1`, the fold change in assay [3] (setting [10]) is 0.9 (inactive); in [3] (setting [11]), 1.24. Besides, the cell count in assay [3] (setting [12]) stood at 5590; in assay [3] (setting [13]) it was 6210; in assay [4] it was 6950. In [4], this compound gave an SSMD of 2.84. For the same compound, in assay [4], the plate-normalised HSF1 focus index is 1.17 (inactive).

In the case of `Nc1nc2ccc(Cl)cc2n2c(-c3ccccc3)nnc12`, the fold change in assay [3] (setting [10]) is 1.08 (inactive); in [3] (setting [11]), 0.972. Besides, the values for the cell count in assay [3] (setting [12]) and in assay [3] (setting [13]) were 11200 and 10300, respectively. For the same compound, the compound was called inactive in assay [5]. For the same compound, in assay [6], the z-score is 1.13 (inactive).

Regarding `CCCCCCCCCCCCC/C=C/[C@@H](O)[C@H](CO)NC(=O)CCCCCCCCCCCCCCC`, the survival in assay [8] was 62.8 (inactive). Further, the figures for the fold change in assay [3] (setting [10]) and in assay [3] (setting [11]) were 1.03 (inactive) and 1.04, respectively. The results for the cell count in [3] (setting [12]) and in assay [3] (setting [13]) were 5360 and 5200, respectively. Besides, the fold fluorescence in assay [9] is 6.35 (inactive).

By inhibition is commonly meant the drop in the measured response relative to a control, in per cent.
